Measured values from PubChem BioAssay (NCI).
“And” between values parts separate entries of the source, which are not always exact repeats. Equal values may be shown once. Compounds without any hit were thinned out: in the full panel of roughly 79,000, 15% have a hit. The source made the active and inactive calls. Rule as the data show it: active = growth inhibition above about 70%; inactive = the rest.

Legend:
[1] = NCI Yeast Anticancer Drug Screen. Data for the rad50 strain (AID 155);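 also: 0% = growth of vehicle-only cultures of the same strain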; conditions: S. cerevisiae rad50 strain growth inhibition; at 50.0 µM; hits give high values
In short: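 Genetically altered yeast (DNA repair pathway); compound treatment; growth inhibition vs vehicle ctrl.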

[2] = NCI Yeast Anticancer Drug Screen. Data for the mec2-1 strain (AID 157); conditions: S. cerevisiae mec2-1 strain, at 50.0 µM, hits give high values
In short: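 Yeast mec2-1 mutant treated with compound. Readout: growth inhibition vs vehicle controls.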

[3] = NCI Yeast Anticancer Drug Screen. Data for the sgs1 mgt1 strain (AID 161);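 also: 0% = growth of cultures given vehicle only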; conditions: S. cerevisiae sgs1 mgt1 strain, at 50.0 µM, hits give high values
In short: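 Mutant yeast exposed to compound; growth scored against vehicle-only wells.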

[4] = NCI Yeast Anticancer Drug Screen. Data for the cln2 rad14 strain (AID 165);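 also: 0% = growth equal to vehicle treated cultures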; conditions: S. cerevisiae cln2 rad14 strain, at 50.0 µM, hits give high values
In short: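 cln2 rad14 yeast strain; compound exposure; growth inhibition read vs vehicle controls.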

[5] = NCI Yeast Anticancer Drug Screen. Data for the bub3 strain (AID 167); conditions: S. cerevisiae bub3 mutant strain, at 50.0 µM, hits give high values
In short: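 Yeast carrying a defined mutation is treated with each compound, and growth is compared with that of vehicle-exposed cells to give inhibition.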

[6] = NCI Yeast Anticancer Drug Screen. Data for the mlh1 rad18 strain (AID 175); conditions: S. cerevisiae mlh1 rad18 strain growth inhibition; at 50.0 µM; hits give high values
In short: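 Yeast w/ defined DNA-repair lesions; compound exposure; growth vs vehicle controls → % inhibition.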

Measured: growth inhibition

O=[N+]([O-])c1cc(/C=N\NC(=S)NC2CN3CCC2CC3)ccc1Cl (centres undefined)
inactive: [1] 22.5% | [2] -24.1% | [3] 1.85% | [4] 0.15% | [5] 4.8% | [6] 2.4%

O=C([O-])C(F)(F)F.O=[N+]([O-])O.[Co+3].[NH2-].[NH2-].[NH2-].[NH2-].[NH2-]
inactive: [1] 5.25% | [2] 2% | [3] 7.7% | [4] -5.65% | [5] 5% | [6] 39.6%

COc1ccc([N+](=O)[O-])cc1CNCCCl
inactive: [1] -2.75% | [2] 24.6% | [3] 36.5% | [4] -14.8% | [5] 20.1% | [6] 19.4%

COc1cc2c(cc1OC)C1CC(OC(=O)c3ccccc3)(c3nccc4cc(OC)c(OC)cc34)CCN1CC2 (centres undefined)
inactive: [1] 26.9% | [2] 13.9% | [3] 20.6% | [4] 4.95% | [5] -0.8% | [6] 32.5%

NCCN.NCCN.[Cl-].[O]=[Os+2]=[O]
inactive: [1] 0.8% and 3.45% | [2] -22% and 1% | [3] -6.15% and -20.8% | [4] -20.3% and 23.3% | [5] -40.6% and 0.3% | [6] -6.3% and -13.2%

N.N.N.O=N[O-].O=N[O-].O=N[O-].[Co+3]
inactive: [1] -2.05% | [2] 9.65% | [3] -6.25% | [4] 18.6% | [5] 6.5% | [6] -10.4%

O=[N+]([O-])c1ccc(CCl)cc1
inactive: [1] 16.4% | [2] 30.5% | [3] 10.7% | [4] -15% | [5] -23.9% | [6] 26.6%

CC(=O)O.CC(=O)O.CC(=O)O.CC(=O)O.CC(=O)O.CC(=O)O.O.[Ti].[Ti]
inactive: [1] -6.65% | [2] -23.8% | [3] -23.6% | [4] -4.2% | [5] -10.1% | [6] -34%

CC1(C)CN=C(Nc2ccc(F)cc2)S1
inactive: [1] 2.55% | [2] 0.6% | [3] -17.9% | [4] 19.3% | [5] -17.1% | [6] -21.8%

Cc1nnc2n1-c1ccccc1C(=S)N1CSCC21 (centres undefined)
inactive: [1] -22% | [2] -0.25% | [3] -24.7% | [4] 8.15% | [5] -6.7% | [6] -0.45%

CC(C)(OOC(C)(C)c1ccccc1)c1ccccc1
inactive: [1] -13.1% | [2] -16% | [3] 4.6% | [4] -40.9% | [5] 6.05% | [6] -8.95%

Cc1ccc(C(C)(C)C)c(OP(=S)(S)Oc2cc(C)ccc2C(C)(C)C)c1.[Pb]
inactive: [1] 5.9% | [2] -1.85% | [3] -1.3% | [4] 9.7% | [5] -13.7% | [6] 7.3%

NC1(O)C(=O)NC(=O)NC1=O
inactive: [1] -21.4% | [2] -30% | [3] -18.9% | [4] -28.1% | [5] -4.05% | [6] 5.85%

O=C(O)c1ccc(I)cc1.[Ni]
inactive: [2] 5.7% | [3] 57.1% | [4] 8.85% | [6] 30%
active: [1] 82.8% | [5] 85%

CC1C(c2ccccc2)OCCN1C (centres undefined)
inactive: [1] -26.4% | [2] -12.9% | [3] -23.7% | [4] -7.5% | [5] -16.4% | [6] -32.2%

CCOC(=O)Cc1ccccc1
inactive: [1] 24.1% | [2] -5.85% | [3] -1.95% | [4] -2.05% | [5] 9.25% | [6] 23.8%

CC1(C)[C@@H]2CC[C@@]1(C)CN(CCC[N+](C)(C)C)C2
inactive: [1] 15.4% | [2] -11.8% | [3] -30.6% | [4] -5.55% | [5] -19.4% | [6] -2.35%

CC1(C)CC(O)CC(C)(C)N1O
inactive: [1] 21.8% | [2] 15.8% | [3] 37% | [4] 22.2% | [5] 20.2% | [6] 16.4%

CC(C)(C)C1=C(Br)C(OC(=O)C(F)(F)F)(C(C)(C)C)OP1(=O)c1ccccc1 (centres undefined)
inactive: [1] 1.55% | [2] 12.2% | [3] -22.9% | [4] 30.9% | [5] -10.3% | [6] -7.2%
